The source of these data is PubChem BioAssay (NCATS).

Molecules are shown by their SMILES. Records with an inconclusive call do not appear. Active and inactive are the calls of the source. Unless noted, calls follow the shape of the dose curve; as a rule, active = well fitted curve in the direction sought with a large enough effect; inconclusive = small, poorly fitted or top-dose-only effect, or another doubt; inactive = no such curve, though single readings can be large; an effect the other way counts as inactive or inconclusive.

A short description of assay [1]: A High-Content qHTS Against Drug Library for the Identification of Small Molecules that Inhibit DYT1 Early Onset Primary Dystonia-Associated Cell Pathology (AID 1645839; calls by dose curve; also: series mostly up to about 46 µM). The procedure, abridged: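 In this high-content image screen, delE TorsinA mislocalization in inducible Flp-In 293 cells is scored as %pathology, with cell count serving as the counterscreen. Compound exposure lasts 48 h under tetracycline induction in reduced-serum medium.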
On the technique in general: Quantitative high-throughput screening tests each substance at several concentrations.

Assay [2] concerns the target Cytochrome P450 2D6 (Homo sapiens) (UniProt P10635). In words: Cytochrome P450 family 2 subfamily D member 6 (CYP2D6) small molecule antagonists: luciferase biochemical (cell-free) qHTS assay (AID 1645840; active = well fitted curve in the direction sought with a large enough effect in the repeat runs; an effect the other way counts as inactive or inconclusive; also: nearly all actives have a fitted effect of over 55% in size; also: potency is read from the fitted curve at half-maximal effect). The procedure, abridged:
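P450-Glo luminescent screen: recombinant CYP2D6 enzyme–proluciferin substrate mix preincubated with compound 10 min at room temperature, then NADPH regeneration added for 1 h at room temperature. Detection reagent added for 20 min; luciferin light read as relative luminescence units.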

In assay [3] the target is Cytochrome P450 2C9 (Homo sapiens) (UniProt P11712). Kind of assay: Cytochrome P450 family 2 subfamily C member 9 (CYP2C9) small molecule antagonists: luciferase biochemical (cell-free) qHTS assay (AID 1645842; active = well fitted curve in the direction sought with a large enough effect in the repeat runs; an effect the other way counts as inactive or inconclusive; also: nearly all actives have a fitted effect of over 55% in size; also: potency is read from the fitted curve at half-maximal effect). The procedure, abridged:
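Luminescence, after 20 min with luciferin detection reagent, reflected CYP2C9 turnover during a 1 h NADPH-driven reaction at 37C. Enzyme-substrate mix contained 0.4% bovine serum albumin and was preincubated with compound 10 min at room temperature.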

Assay [4] is described as follows: Primary qHTS for inhibitors of nuclear receptor binding SET domain protein 2 (NSD2) in an isogenic RCH-ACV NSD2 p.E1099K mutant (9B) (AID 1645876). Also: nearly all actives have a fitted effect of over 70% in size. Also: potency is read from the fitted curve at half-maximal effect.
Assay [5] can be described thus: Primary qHTS for inhibitors of nuclear receptor binding SET domain protein 2 (NSD2) in an RCH-ACV wild type WT cells (2C) (AID 1645877). Also: nearly all actives have a fitted effect of over 70% in size. Also: potency is read from the fitted curve at half-maximal effect.

Sequence of Cytochrome P450 2C9 (Homo sapiens) (P11712 whole entry, looked up): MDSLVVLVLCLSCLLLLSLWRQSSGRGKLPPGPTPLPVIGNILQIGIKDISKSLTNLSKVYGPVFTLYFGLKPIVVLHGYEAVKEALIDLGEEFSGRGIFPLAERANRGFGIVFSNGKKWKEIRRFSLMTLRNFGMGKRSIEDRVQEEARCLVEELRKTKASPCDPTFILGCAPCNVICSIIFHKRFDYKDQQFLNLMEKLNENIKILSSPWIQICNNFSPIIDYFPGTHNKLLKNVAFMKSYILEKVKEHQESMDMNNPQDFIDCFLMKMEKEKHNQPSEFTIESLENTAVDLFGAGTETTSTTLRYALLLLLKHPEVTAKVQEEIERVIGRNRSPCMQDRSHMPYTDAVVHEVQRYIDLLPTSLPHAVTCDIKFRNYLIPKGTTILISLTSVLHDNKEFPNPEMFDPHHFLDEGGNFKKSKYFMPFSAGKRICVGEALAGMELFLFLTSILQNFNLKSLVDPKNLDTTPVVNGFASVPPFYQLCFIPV
Sequence of Cytochrome P450 2D6 (Homo sapiens) (P10635 whole entry, looked up): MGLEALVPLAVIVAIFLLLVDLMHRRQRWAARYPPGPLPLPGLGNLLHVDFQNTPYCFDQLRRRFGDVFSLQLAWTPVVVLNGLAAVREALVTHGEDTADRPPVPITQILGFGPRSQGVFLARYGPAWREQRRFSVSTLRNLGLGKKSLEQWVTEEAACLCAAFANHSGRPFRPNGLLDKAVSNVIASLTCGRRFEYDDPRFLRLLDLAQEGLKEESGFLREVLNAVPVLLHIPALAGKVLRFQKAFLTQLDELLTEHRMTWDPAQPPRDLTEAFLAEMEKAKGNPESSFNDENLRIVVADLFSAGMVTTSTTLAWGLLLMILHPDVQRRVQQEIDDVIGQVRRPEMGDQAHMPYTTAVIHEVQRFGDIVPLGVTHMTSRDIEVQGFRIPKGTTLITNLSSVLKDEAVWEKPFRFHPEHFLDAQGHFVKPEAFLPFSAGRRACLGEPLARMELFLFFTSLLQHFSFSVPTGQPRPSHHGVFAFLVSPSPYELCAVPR

`OC(CCN1CCCCC1)(c1ccccc1)c1ccccc1`: the Potency entry in assay [1], in assay [3], in assay [4] and in assay [5] was “inactive” throughout. In addition, the Potency in assay [2] was 0.617 µM (active).
Take `NCCC(O)(P(=O)(O)O)P(=O)(O)O`: the Potency entry in assay [1], in assay [2], in assay [3], in assay [4] and in assay [5] was “inactive” each time.
Consider `CCCSS/C(CCO)=C(\C)N(C=O)Cc1cnc(C)nc1N`, for which the Potency result in assay [1], in assay [2] and in assay [3] was “inactive” in each case. For the same compound, the values for the Potency in assay [4] and in assay [5] were 15 µM (active) and 16.8 µM (active), respectively.
Turning to `O=C1c2ccccc2C(=O)C1c1ccccc1`, the Potency entry in assay [1], in assay [2], in assay [3], in assay [4] and in assay [5] was “inactive” throughout.
`NCCCC[C@H](N[C@@H](CCc1ccccc1)C(=O)O)C(=O)N1CCC[C@H]1C(=O)O`: the Potency result in assay [1], in assay [2], in assay [3], in assay [4] and in assay [5] was “inactive” in each case.
In the case of `CCN1CCN(c2cc3c(cc2F)c(=O)c(C(=O)O)cn3C2CC2)CC1`, the Potency result in assay [1], in assay [2], in assay [3], in assay [4] and in assay [5] was “inactive” each time.
As to `C[C@H](O)C(=O)Nc1c(I)c(C(=O)NC(CO)CO)c(I)c(C(=O)NC(CO)CO)c1I`, the Potency result in assay [1], in assay [2], in assay [3], in assay [4] and in assay [5] was “inactive” in each case.
`CC(C)(CO)[C@@H](O)C(=O)NCCCO`: the Potency entry in assay [1], in assay [2], in assay [3], in assay [4] and in assay [5] was “inactive” in each case.
For `CN1CCN(C(c2ccccc2)c2ccccc2)CC1`, the Potency entry in assay [1], in assay [3], in assay [4] and in assay [5] was “inactive” in each case. Further, in assay [2], the Potency was 4.9 µM (active).
Take `Cc1ncc(CSSCc2cnc(C)c(O)c2CO)c(CO)c1O`: the Potency result in assay [1], in assay [4] and in assay [5] was “inactive” in each case. Also, the Potency in assay [2] is 7.76 µM (active); in assay [3], 6.17 µM (active).
As for `COc1c2occc2c(OC)c2c(=O)cc(C)oc12`, the Potency entry in assay [1], in assay [4] and in assay [5] was “inactive” throughout. The Potency is 15.5 µM (active) in assay [2] and 11 µM (active) in assay [3].
